Compound activity (PubChem BioAssay)
ALDH1A1 block – qHTS Assay for Inhibitors of Aldehyde Dehydrogenase 1 (ALDH1A1) | Aldehyde dehydrogenase 1A1 (Homo sapiens), P00352 | Purified ALDH1A1, NADH fluorescence, propionaldehyde substrate | Potency, µM (titrated, usually from 75.3 µM), hits mostly inhibitors | 7.3% of 220,000 active
IMPase inh – qHTS Assay for Identifying the Cell-Membrane Permeable IMPase Inhibitors; Inositol monophosphatase 1 (Rattus norvegicus), P97697; CHO-M1 cells, IP1 accumulation, HTRF TR-FRET ratio; inhibition (IP1 accumulation), % at 46.1 µM; 120,000 tested, under 10 active; active means well fitted curve in the direction sought with a large enough effect in the signal ratio, not every such curve was filed as active; inconclusive means small, poorly fitted or top-dose-only effect, or a change in a side signal; inactive means no such curve, though single readings can be large or run the other way; the % refers to the signal ratio;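 further: cells stimulated with carbachol in lithium chloride buffer; higher means more IMPase inhibition seen as more IP1 and lower FRET ratio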
Target sequence (P97697 whole entry, looked up): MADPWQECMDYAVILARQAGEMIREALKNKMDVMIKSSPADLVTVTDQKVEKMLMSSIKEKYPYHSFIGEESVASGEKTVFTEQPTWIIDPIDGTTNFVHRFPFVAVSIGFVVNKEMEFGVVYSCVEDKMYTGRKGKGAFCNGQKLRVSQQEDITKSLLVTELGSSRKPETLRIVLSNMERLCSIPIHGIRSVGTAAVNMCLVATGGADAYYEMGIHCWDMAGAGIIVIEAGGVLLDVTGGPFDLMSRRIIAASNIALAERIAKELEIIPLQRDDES
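Elevated IP1 in lysates lowers TR-FRET signal (665/620 ratio and 620 channel reported). Cells were CHO-M1, given carbachol (50 uM as added) plus 50mM LiCl, pH 7.4, 30 min, 37C; compounds titrated up to 46 uM; AC50 by Hill equation.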
HPGD block – qHTS Assay for Inhibitors of HPGD (15-Hydroxyprostaglandin Dehydrogenase); purified HPGD, NADH fluorescence kinetic, PGE2 substrate; Potency, µM, most hits filed as inhibitors; 4.3% of 150,000 active; AID 894, 2007
Target sequence (P15428 whole entry, looked up): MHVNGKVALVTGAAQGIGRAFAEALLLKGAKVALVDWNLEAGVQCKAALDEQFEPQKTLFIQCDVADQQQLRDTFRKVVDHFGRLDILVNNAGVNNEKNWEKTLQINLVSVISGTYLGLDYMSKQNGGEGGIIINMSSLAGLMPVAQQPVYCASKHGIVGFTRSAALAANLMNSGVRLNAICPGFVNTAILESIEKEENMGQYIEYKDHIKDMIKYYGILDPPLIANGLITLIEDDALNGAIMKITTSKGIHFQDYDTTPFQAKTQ
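NADH formation kinetics: reaction with 30 uM PGE2 and 1 mM NAD+ (final), 20 nM enzyme, Tris-HCl pH 8 with Tween 20, after 15 min compound preincubation at room temperature. Fluorescence change, last versus first of five reads.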
Large screens that a line does not name were inactive. A selection: hits, their analogues and other compounds. The true share with any hit is near 9%. Unless noted, the call rests on the fitted dose curve; in most records, active means well fitted inhibition curve with a large enough effect (not every such curve was filed as active); inconclusive means small, poorly fitted or top-dose-only effect, or another doubt; inactive means no such curve, though single readings can be large or run the other way.

COc1ccc(N/C(C)=C2/C(=O)C(=O)N(CCO)C2c2ccc([N+](=O)[O-])cc2)cc1 (stereo unspecified)	ALDH1A1 block 11µM
Cn1c(=O)c2c(nc(-n3ccnc3)n2Cc2ccccc2)n(C)c1=O	ALDH1A1 block 10µM
Cc1cc(C)n(-c2nc3c(c(=O)[nH]c(=O)n3C)n2C(C)C)n1	none
COc1ccccc1NC(=S)NNC(=S)Nc1ccc(OC(F)F)cc1	ALDH1A1 block 7.1µM
Cc1ccccc1Nc1oc(-c2ccccc2)nc1-c1cccs1	none (no result: IMPase inh)
COc1ccc(-n2c3c(cc(C#N)c2=O)C(=O)CCC3)cc1	none (no result: IMPase inh, HPGD block)
CCN(CC)c1ccc(C(=S)N2CCN(c3ccccc3)CC2)cc1	ALDH1A1 block inconclusive, HPGD block inconclusive
O=C(CCN1CCCCC1)NNC(=O)C12CC3CC(CC(C3)C1)C2	none (no result: IMPase inh, HPGD block)
O=C(O)CSc1nc2ccccc2c(=O)[nH]1	none
O=c1oc2ccccc2c(Nc2ccccc2)c1[N+](=O)[O-]	ALDH1A1 block inconclusive
CCN(Cc1ccccc1)C(=O)c1ccc(Cl)cc1[N+](=O)[O-]	none (no result: IMPase inh, HPGD block)
Cc1nc(NCC2CCCO2)c2nnn(Cc3ccccc3)c2n1 (stereo unspecified)	ALDH1A1 block 22µM
CCCc1cc(C(=O)Nc2sc(C)c(CC)c2C#N)no1	ALDH1A1 block 28µM
O=c1c(=Nc2ccccc2O)c(=O)c2ccccc12	ALDH1A1 block 22µM (no result: IMPase inh, HPGD block)
COc1cccc(-c2nnc(SCC(=O)Nc3ccc(OC)c(OC)c3)n2N)c1	none
COc1ccc(NC(=O)CC2C(=O)N(c3ccc(Cl)cc3)C(=S)N2CCc2ccccn2)cc1 (stereo unspecified)	ALDH1A1 block 15.8µM
Clc1ccc(-n2ncc3c(NCc4ccccn4)ncnc32)cc1	ALDH1A1 block inconclusive, HPGD block inconclusive
CN(CCCNC(=O)CSc1cc(=O)n(C)c2ccc(Cl)cc12)Cc1ccccc1	none (no result: IMPase inh, HPGD block)
CC=C(Cl)Cl	none (no result: IMPase inh)
COc1ccc(C2(O)CCN(CCCCOc3ccccc3)CC2)cc1	ALDH1A1 block inconclusive
Cc1ccnc(SCC(=O)N2CCN(c3ccccc3)CC2)n1	ALDH1A1 block inconclusive
CCC(C)/C(C)=N/NC(=O)CNS(=O)(=O)c1ccc([N+](=O)[O-])cc1 (stereo unspecified)	none (no result: IMPase inh, HPGD block)
O=C(c1ccco1)N1CCN(C(=O)C2Cc3ccccc3CN2S(=O)(=O)c2ccc(F)cc2)CC1 (stereo unspecified)	ALDH1A1 block inconclusive
COc1ccc(Br)cc1C1CC(=O)N2CN(Cc3ccccc3)CSC2=C1C#N (stereo unspecified)	ALDH1A1 block 0.11µM, HPGD block 7.1µM
O=C1OC2(CCCC2)OC(=O)C1=Cc1c[nH]c2ccccc12	none (no result: IMPase inh, HPGD block)
CCOC(=O)c1c(NC(=O)CN(CC)CC)sc2c1CCC2	none
Cc1[nH][nH]c(=O)c1C(c1ccc(-c2ccccc2C(=O)O)o1)c1c(C)[nH][nH]c1=O	ALDH1A1 block 5µM (no result: IMPase inh, HPGD block)
Cc1ccc(S(=O)(=O)Nc2c(C)n(C)n(-c3ccccc3)c2=O)cc1C(=O)OCC(=O)N1CCCC(C)C1 (stereo unspecified)	none (no result: IMPase inh, HPGD block)
COc1ccc(S(=O)(=O)NCc2cccs2)cc1	ALDH1A1 block 10µM
COc1cccc(CN2CCN(C(=O)c3cccs3)CC2)c1OC	ALDH1A1 block 18µM
C[C@]12C=CC(=O)C=C1CC[C@@H]1[C@H]3C[C@@H](O)[C@](O)(C(=O)CO)[C@@]3(C)C[C@H](O)[C@]12F	none
O=C(CSc1nc2[nH]ncc2c(=O)[nH]1)N1CCCCC1	ALDH1A1 block 20µM, IMPase inh inconclusive
Cc1ccc(C)c(Nc2ncccc2C(=O)NCc2cccs2)c1	HPGD block 25µM (no result: IMPase inh)
O=C(CSc1ccsc1[N+](=O)[O-])NCc1ccccc1	ALDH1A1 block 3.2µM (no result: IMPase inh, HPGD block)
O=C(CCNC(=O)c1ccccc1)Nc1ccc(F)c(Cl)c1	none
CCOC(=O)C1=NN(C(C)=O)C2(CC(=O)N(c3ccc(C)c(C)c3)C2=O)C1 (stereo unspecified)	none (no result: IMPase inh)
COc1ccc(S(=O)(=O)N2CCCCC2)cc1NS(=O)(=O)c1cc(Cl)ccc1Cl	ALDH1A1 block 2.2µM (no result: IMPase inh)
COc1ccc(-c2noc(-c3ccccc3C(=O)NCC3CCCO3)n2)cc1 (stereo unspecified)	none (no result: IMPase inh, HPGD block)
Cn1cccc1/C=C1/SC(=O)N(CC(=O)N2CCCC2)C1=O	none (no result: IMPase inh, HPGD block)
COCCNC(=O)C(C)OC(=O)c1cc2occc2n1C (stereo unspecified)	ALDH1A1 block 32µM, HPGD block 14µM
Cc1oc(-c2cccc(Cl)c2)nc1CN(C)C1CCOC1 (stereo unspecified)	none (no result: IMPase inh, HPGD block)
CCOC(=O)c1c(N)sc2c1CCC1C(=O)N(C3CCCCC3)C(=O)C21 (stereo unspecified)	ALDH1A1 block 13µM, HPGD block inconclusive
CCOC(=O)C1(CC2CCCCO2)CCN(C(=O)Nc2ccccc2)CC1 (stereo unspecified)	none (no result: IMPase inh, HPGD block)
CCc1cccc(NC(=O)C2CCC(CNS(=O)(=O)c3ccc(Br)s3)CC2)c1 (stereo unspecified)	none (no result: ALDH1A1 block, HPGD block)
COc1ccc(S(=O)(=O)N(CCc2ccccc2)CC(=O)NCc2ccccc2)cc1OC	none (no result: ALDH1A1 block, HPGD block)
Cc1cc(C)nc(N/N=C/c2c[nH]c3ccccc23)n1	none (no result: IMPase inh, HPGD block)
O=C(CSc1nnc(-c2cccs2)n1-c1ccccc1)N1CCOCC1	ALDH1A1 block inconclusive
Cn1nc(-c2ccc3c(c2)OCCO3)c2ccccc2c1=O	none (no result: IMPase inh, HPGD block)
O=C(Cn1c(=S)[nH]c2ccccc2c1=O)N1CCN(c2ccc(F)cc2)CC1	none (no result: IMPase inh, HPGD block)
CC1CCC(NC(=O)c2ccc(NC(=O)c3ccc(=O)[nH]c3)cc2)CC1 (stereo unspecified)	none (no result: IMPase inh)
COC(=O)c1n[nH]c2ccccc12	none
CCOC(=O)CNC(=O)c1ccc(C#CC2(O)CCCCC2)cc1	none (no result: IMPase inh)
CCC(=O)N1CCN(c2ccc(Cl)cc2NC(=O)Cc2ccccc2)CC1	ALDH1A1 block 5µM
COc1ccc(O[C@H]2C=C[C@@H](c3ccccc3)O[C@@H]2COC(=O)CC/C(C)=N/OC[C@@H](O)[C@H]2O[C@@H]3OC(C)(C)O[C@@H]3[C@H]2O)cc1	none (no result: IMPase inh)
COc1cc(/C=C(/C#N)c2nc3ccccc3c(=O)[nH]2)ccc1O	HPGD block 14µM (no result: IMPase inh)
Cc1ccc(NC(=S)N(CCN2CCOCC2)Cc2ccccc2F)cc1	none (no result: IMPase inh, HPGD block)
CC(=O)N1CCc2c(sc(NC(=O)CN3C(=O)CCC3=O)c2C(N)=O)C1	ALDH1A1 block inconclusive, HPGD block inconclusive
Cc1cc(C)c(NC(=O)C(C)c2cccc(C(=O)c3ccccc3)c2)c(C)c1 (stereo unspecified)	none
CCOc1cc(-c2nc(-c3ccccc3)c(-c3cc([N+](=O)[O-])ccc3C)[nH]2)ccc1O	ALDH1A1 block 6.3µM
